Data taken from ChEMBL document CHEMBL3988442, “University of Dundee, Small-Polar-MMV Screening Library” (2021).
Screen size: about 48,000 compounds; about 13,000 (27%) showed an effect of 50% or more. The list shows a part of the results.

These compounds were tested on Wolbachia pipientis (assay: Anti-Wolbachia Cell-Based Screen). Details: 5 µM.
Type: functional
Set-up: scale not given: in the data most compounds retested in dose-response had high values

In order of rising “Percent Effect” value:
1. O=C(Cc1ccc(F)cc1Cl)N1C[C@@H](CN2CCC(O)CC2)[C@@H](CO)C1  -45.53%
2. O=C(CCC(F)(F)F)NCC1CCCS1 (stereo not drawn)  -25.1%
3. CC(C)c1cc(NCC(C)N2CCCC2)n2nccc2n1 (stereo not drawn)  -22.52%
4. CCc1nnc2n1CCN(c1nc3ccccc3o1)C2  -17.82%
5. CC(=O)NCCNc1cc(C)nc2cc(C)nn12  -17.81%
6. CCN(CC)c1ccc(CNC(=O)c2ccc(=O)[nH]n2)cn1  -14.62%
7. COCc1nc(C2CC2)nn1-c1cc(Cl)ccc1OC  -14.4%
8. CN1CC(c2ccccc2)CC12CCN(C(=O)c1ccncc1)CC2 (stereo not drawn)  -13.44%
9. O=C1CCCN1CCc1noc(-c2ccc3[nH]cnc3c2)n1  -10.57%
10. Cc1ncnc2c1CCN(C(=O)c1cccnc1)CC2  -9.06%
11. CC(C)C1CN(C(=O)c2ccncc2)CCS1 (stereo not drawn)  -8.547%
12. CCS(=O)(=O)N1CCC2(CCCN(Cc3cc(OC)ccc3F)C2)C1 (stereo not drawn)  -8.238%
13. Cc1ncoc1C(=O)N1C[C@@H]2CN(CC3CC3)CCO[C@@H]2C1  -7.815%
14. Cc1ocnc1C(=O)N1CCN(C(=O)CC(C)C)[C@@H]2CS(=O)(=O)C[C@@H]21  -7.127%
15. O=C(NC1(c2nccs2)CCCC1)c1cc(C2CC2)on1  -6.868%
16. O=C(NC1(c2cccc(F)c2)CCOCC1)c1cc[nH]n1  -5.45%
17. COCCCSc1ccc(NCc2cscn2)cc1  -5.261%
18. CN1CCC(n2nc(Cc3cccc(Cl)c3)nc2Cn2ccnc2)CC1  -3.422%
19. O=C(COc1ccc(C(F)(F)F)cc1)NS(=O)(=O)c1cccnc1  -2.745%
20. Cc1cc(NCCNc2ccc(C#N)cn2)nc(C)n1  -1.6%
21. COc1cccc(CN(C)Cc2ccc(C#N)cc2)c1OC  -1.171%
22. CCC(CNC(=O)c1nc(=O)[nH][nH]1)Oc1cccc(C(F)(F)F)c1 (stereo not drawn)  -1.128%
23. Cc1ncoc1C(=O)N1CCCC(C(=O)c2cccc(OC(C)C)c2)C1 (stereo not drawn)  -0.1018%
24. CCS(=O)(=O)N(C)C1CCN(Cn2ccc(-c3ccc(F)cc3)n2)CC1  1.424%
25. COc1ccnc(NC(=O)CSCc2cccnc2)c1  1.726%
26. CN(Cc1ccco1)Cc1ccccc1CNC(=O)c1c[nH]nn1  2.895%
27. CC(NC1(CNS(C)(=O)=O)CCOCC1)c1ccccc1 (stereo not drawn)  3.887%
28. O=C(NCC1(CO)CC1)c1ccccc1Cl  3.943%
29. CCCn1nc(C(=O)NCCc2nnc3n2CCC3)ccc1=O  5.324%
30. CN1CCN(c2cc(CNC(=O)c3ccc(=O)[nH]n3)ccn2)CC1  7.081%
31. CC(C)c1cc(NCC(O)CO)n2nccc2n1 (stereo not drawn)  7.798%
32. O=C(NCCn1nc2ccccn2c1=O)c1cc[nH]n1  8.097%
33. Cc1ocnc1C(=O)N1CCC(c2nccn2Cc2ccncc2)CC1  10.72%
34. COc1ccc(C(=O)n2nc(C)c(C)c2C)cc1  10.75%
35. Cc1cc(NCc2cccnc2)n2nc(C)cc2n1  12.04%
36. Cc1cc2nc(C(C)C)cc(NCC(c3ccccn3)N(C)C)n2n1 (stereo not drawn)  15.65%
37. Cc1ccccc1OCCC(=O)OC(C)C(=O)Nc1sccc1C(N)=O (stereo not drawn)  15.81%
38. CC(C)c1cc(NCC(O)c2ccccn2)n2nccc2n1 (stereo not drawn)  16.27%
39. CC(C)Nc1ncccc1C(=O)NCc1cnc(N(C)C)n1C  23.22%
40. Cc1noc(C)c1CS(=O)(=O)CC(=O)N1c2ccccc2CC1C (stereo not drawn)  25.49%
41. Cc1ccccc1[C@@H]1CN(Cc2ccc(C(F)(F)F)nc2)C[C@H]1C(=O)O  28.6%
42. COc1cccc(CNC(=O)c2cccnc2SC(C)C)c1  92.51%
43. O=C(NCC1(Sc2ccccc2)CC1)c1c[nH]nn1  96.18%
44. CC(C)Sc1ncccc1C(=O)NCc1cccc(N(C)C)c1  97.33%
45. O=C(NCC1(Sc2ccccc2)CC1)c1ccc(=O)[nH]n1  98.28%
46. Cc1cccnc1NCCNc1cc(C(C)C)nc2ccnn12  101.8%
47. Cc1nn(C(=O)c2cccnc2)c(C)c1C  108.2%
48. O=C(NCC1(Sc2ccccc2)CC1)c1cc[nH]n1  109.2%
49. Cc1cc(NCCNc2ncccc2C)n2nc(C)cc2n1  109.3%
50. Cc1cc2nc(C(C)C)cc(NCCNc3ncccc3C)n2n1  112.1%
51. O=C(c1ccncc1)N1CC[C@@H](O)[C@@H](O)[C@H](N2CCC(F)(F)CC2)C1  113.1%
52. Cc1ocnc1C(=O)N1CC[C@@H](O)[C@@H](O)[C@H](N2CCC(F)(F)CC2)C1  120%
53. Cc1ncoc1C(=O)N1CC[C@@H](O)[C@@H](O)[C@H](N2CCC(F)(F)CC2)C1  142%
